Experimental data taken from PubChem BioAssay AID1117319 (Southern Research Institute, 2015).
“And” between values parts separate entries of the source, which are not always exact repeats. Equal entries are not always repeated. Out of some 260,000 compounds screened, about 1,500 (0.58%) were called active. Inconclusive results (about 5%) are left out.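 Rule for the calls: active = inhibition above a set limit at one or more doses, reproduced on every date tested; inconclusive = results disagree between test dates, or hit never tested in dose response; inactive = the rest.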 These entries were drawn from the full list. Measured potencies and affinities stand elsewhere.

target: Virion infectivity factor (Human immunodeficiency virus type 1 group M subtype B (isolate BH10)) + Virion infectivity factor (Human immunodeficiency virus type 1 group M subtype B (isolate BRU/LAI)) + Virion infectivity factor (Human immunodeficiency virus type 1 group M subtype B (isolate PCV12)) + Virion infectivity factor (Human immunodeficiency virus type 1 group M subtype B (isolate HXB2)) + DNA dC->dU-editing enzyme APOBEC-3G (Homo sapiens) (UniProt P69720+P69721+P69722+P69723+Q9HC16); experiment: HIV-1 Vif–A3G interaction blockers – biochemical, TR-FRET, GST-Vif 1-94, biotin-A3G peptide, dose response retest, primary screen (AID 1117319); conditions: TR-FRET GST-Vif / biotin-A3G peptide binding; hits give high values;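 note: Vif residues 1-94 fused to GST binding biotinylated APOBEC3G peptide 110-148; 0% = full assay without inhibitor and 100% = GST in place of GST-Vif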

inhibition, inactive:
O=C(Nn1cnc2ccccc2c1=O)c1ccc([N+](=O)[O-])cc1 -7.54%
c1ccc(CNn2nnnc2-c2ccccc2)cc1 1.36%
O=[N+]([O-])c1ccc(COc2cccc(CNc3ccc(Br)cc3)c2)cc1 2.31%
Oc1ccc(NCc2ccc(OCc3ccccc3)cc2)cc1 17.4%
CN(C)S(=O)(=O)c1ccc(N2CCCC2)c(C(=O)Nc2nc3c(ccc4ccccc43)s2)c1 -35.6%
O=C(NCc1nnnn1-c1ccc(F)c(F)c1)C(=O)c1c[nH]c2ccccc12 11.1%
Cc1cccc(N2CCN(C3=NC(=O)C(Cc4ccccc4)S3)CC2)c1 (stereo not drawn) 14.4%
CCN1C(=C2C(=O)c3ccccc3C2=O)C=Cc2ccccc21 26.5%
O=C1C=Cc2ccccc2/C1=C/c1[nH]c(=O)[nH]c1O -10.7%
O=C1CC(NS(=O)(=O)c2cccnc2)CN1c1ccc(F)cc1 (stereo not drawn) -4.88%
N#Cc1ccccc1Sc1ccccc1C(=O)Nc1ccc(Br)cc1 5.46%
C(=C1/CCCC2=C1Nc1ncnn1C2c1ccccc1)/c1ccccc1 (stereo not drawn) 0.53%
Fc1ccccc1/C=C1\CCCC2=C1Nc1nnnn1C2c1ccccc1F (stereo not drawn) 15.4%
CC1CCC/C(=C\Nc2ccc(C(=O)O)cc2)C1=O (stereo not drawn) 4.93%
CC1CCC/C(=C\Nc2ccccc2C(=O)O)C1=O (stereo not drawn) 5.74%
Cc1cc(C(=O)O)ccc1N/C=C1\CCCC(C)C1=O (stereo not drawn) 10.9%
CCOC(=O)c1ccc(N/C=C2/CCCC(C)C2=O)cc1 (stereo not drawn) 1.6%
Cc1ccc(C(=O)NCCc2csc(-c3cccnc3)n2)cc1 3.26%
O=C(CCC(=O)NNC(=O)c1ccc([N+](=O)[O-])cc1)NCc1ccccc1 6.94%
O=C(NCCO)c1cc2ccccc2cc1O 2.23% and 6.09%
CCCCCCCCSC1=CC(=O)C(OC)=C(OC)C1=O 31.4%
COC1=CC(=O)C(OC)=C(OC)C1=O 5.9%
CSCCC(NC(=O)c1ccco1)C(=O)NCCc1ccc(Cl)cc1 (stereo not drawn) -15.8%
CC(=O)c1ccccc1NS(=O)(=O)c1ccccc1Cl -6.08%
CCN(CC)C(=O)Oc1ccc2c(c1)O/C(=C\c1ccco1)C2=O 12.6%
COC(=O)COc1ccc2c(c1)O/C(=C\c1ccco1)C2=O 24%
CC(C)Nc1nc2cccnc2s1 -0.88%
O=C(Nc1ccc(NC(=O)c2cccs2)cc1)c1ccc2c(c1)OCCO2 3.57%
COc1ccc(N2CCN(C(=O)CCc3c[nH]c4ccccc34)CC2)cc1 3.01%
O=C(CCc1c[nH]c2ccccc12)N1CCN(c2ccc(F)cc2)CC1 -3.01%
O=C(/C=C/c1ccccc1Cl)N(Cc1ccc(Cl)cc1)C1CCS(=O)(=O)C1 (stereo not drawn) 23.6%
CCC(C)c1ccccc1NC(=O)c1cccnc1 (stereo not drawn) -3.72%
Cc1cc(Cl)c(S(=O)(=O)N2CCCC2)cc1OCC(=O)NC1CCCCC1 -1.25%
Cc1cc(Cl)c(S(=O)(=O)NC2CCCC2)cc1OCC(=O)NC1CCCCC1 -2.05%
CC(=O)c1cccc(N(CC(=O)Nc2ccc(F)cc2F)S(C)(=O)=O)c1 7.3%
O=C(NNc1cccc(Cl)n1)Nc1cccc(C(F)(F)F)c1 2.4%
Cc1cc(C)cc(NC(=O)CSc2nnc(-c3ccccc3C)o2)c1 27.4%
COc1cc(NC(=O)c2cccc(Cl)c2)ccc1NC(=O)c1cccs1 2.27%
Cc1ccsc1C(=O)C1CCCN(Cc2cn(C)nc2-c2ccccc2)C1 (stereo not drawn) -6.7%
Cc1cc(C)c(C#N)c(Oc2ccc(O)cc2)n1 0.3%
Cc1cc(C)c(C#N)c(Oc2ccc(F)cc2)n1 18.6%
O=C1c2ccc([N+](=O)[O-])cc2C(=O)N1CNc1ccccn1 3.96%
N#CCCN(Cc1ccccc1)C(=O)c1nccnc1C(=O)O -11%
O=C(N/N=C/c1cn(Cc2ccccc2)c2ccccc12)c1cccnc1 -5.6%
O=C(N/N=C/c1cn(Cc2ccccc2)c2ccccc12)c1ccncc1 8.92%
Cc1ccc(S(=O)(=O)Cc2c(C)noc2C)cc1 3.86%
O=C(/C=C/c1ccc(O)cc1)c1ccc(O)cc1O 9.02%
O=CN/C=C/c1cccc(O)c1 -10.2%
Cc1cc(C)c(S(=O)(=O)N2CCCCC2)c(C)c1N(C)S(=O)(=O)c1ccccc1 -2.38%
Cc1cc(C)c(S(=O)(=O)N2CCCCC2)cc1N(C)S(=O)(=O)c1ccc(Cl)cc1 17.4% and -11.3%
COc1cc(C2C(C#N)=C(N)N(N(C)C)C3=C2C(=O)CCC3)ccc1O (stereo not drawn) 3.96%
CN(C)N1C(N)=C(C#N)C(c2ccccc2)C2=C1CCCC2=O (stereo not drawn) 9.57%
Cc1ccc(C2C(C#N)=C(N)N(c3cccnc3)C3=C2C(=O)CCC3)c(C)c1 (stereo not drawn) -5.44%
CN(C)N1C(N)=C(C#N)C(c2cccnc2)C2=C1CC(C)(C)CC2=O (stereo not drawn) -8.23%
CC(C)(C)NC(=O)CSc1nc(O)cc(=O)[nH]1 6.41%
CCC1=NN(C(=O)Cc2ccc([N+](=O)[O-])cc2)C(O)(C(F)(F)F)C1 (stereo not drawn) 17.1%
CC1CN(c2ccccc2)CCN1Cc1nc(Cc2ccccc2)no1 (stereo not drawn) -4.62%
Cc1ccc(-c2csnn2)cc1 -3.52%
O=C(Nc1ccc(Cl)cc1)c1cncs1 -5.16%
COC(=O)CSC(=S)N1CCCC(C)C1 (stereo not drawn) -1.45%
COc1ccc(Nc2nc(OC)nc(OC)n2)cc1 2.78%
COc1ccc(Nc2c(C)cccc2C)cc1 -5.1%
Cc1ccccc1-n1c(-c2ccc(Cl)cc2)cnc1SCC(=O)NC1CCS(=O)(=O)C1 (stereo not drawn) -0.29%
